Screens deposited in PubChem BioAssay by National Center for Advancing Translational Sciences (NCATS).
D1 PAM: human D1 dopamine receptor positive modulation | 0.036% of 360,000 active | P21728 | AID 504651 | HEK293 TREx D1 cells, calcium flux, dopamine EC20 potentiation | potentiation, % at 10 µM; in the data active = potentiation above about 30%; also: 0% is about no effect
Target sequence (P21728 whole entry, looked up): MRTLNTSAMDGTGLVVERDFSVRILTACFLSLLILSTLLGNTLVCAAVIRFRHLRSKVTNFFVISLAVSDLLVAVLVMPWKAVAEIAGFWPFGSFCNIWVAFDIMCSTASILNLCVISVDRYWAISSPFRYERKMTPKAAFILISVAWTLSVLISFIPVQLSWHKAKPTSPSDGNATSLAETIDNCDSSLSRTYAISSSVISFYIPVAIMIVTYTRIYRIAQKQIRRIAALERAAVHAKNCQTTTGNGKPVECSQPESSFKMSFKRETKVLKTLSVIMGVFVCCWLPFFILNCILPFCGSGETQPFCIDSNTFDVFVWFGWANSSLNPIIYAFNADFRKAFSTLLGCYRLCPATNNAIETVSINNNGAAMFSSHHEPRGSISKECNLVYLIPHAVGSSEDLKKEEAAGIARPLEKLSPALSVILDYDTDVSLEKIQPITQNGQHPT
TRHR ag: TRH receptor (human) agonism; TRHR cells, calcium flux fluo-8, FDSS agonist mode; activation, % at 2 µM; 0.18% of 360,000 active; P34981; AID 493084; also: 0% is about no effect
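TRHR-expressing cells loaded with fluo-8 calcium dye; 23 nL library compound pin-transferred, kinetic FDSS fluorescence (Ex 480/Em 530) recorded about 180 s for agonist-induced calcium release, before a 10 nM TRH EC20 addition for potentiator mode.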
D1 agonist: human D1 receptor agonism; AID 504660; HEK293 T-REx D1 cells, calcium flux, agonist mode; 1% of 360,000 active; activation, % at 2 µM; P21728; also: 0% is about no effect
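Tetracycline-induced HEK293 TREx D1 cells, force-coupled to calcium signalling, were dye-loaded with a no-wash calcium kit. Compound was pin-added after a 10 s baseline. Fluorescence was read kinetically at 1 cycle/s for 180 s, with calcium rises flagged as agonism.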
TRHR PAM: TRH receptor (human) allosteric enhancement; 0.66% of 360,000 active; AID 493056; P34981; enhancement, % at 2 µM; TRHR cells, fluo-8 calcium fluorescence, EC20 TRH enhancement; in the data active = enhancement above about 30%; also: 0% is about no effect
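Enhancer read-out: after compound pinning and an initial kinetic agonist-mode read, an EC20 of TRH (10 nM final) was injected and fluo-8 calcium signal (Ex 480/Em 530) followed at 1 s/cycle for 100 cycles in TRHR-expressing cells.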
D1 antag: antagonists of human D1 dopamine receptor | 3.2% of 360,000 active | HEK293 TREx D1 cells, calcium flux, dopamine EC80; stronger effect = lower value | P21728 | activity change, negative = inhibition, % at 10 µM; in the data active = activity change below about -30%; also: % is scaled to controls: 0 for no effect and ±100 for the full control effect
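Cells carrying a force-coupled, tetracycline-inducible human D1 receptor report calcium flux. Each well gets a 10 s baseline, compound with 180 s monitoring, then an EC80 dopamine stimulus with a second 180 s kinetic read.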
Active calls of the source: *; . = not tested or not shown. Rows were chosen to be rich in hits. Some 4.6% of all compounds tested hit in one or more screens of this group. Rule as the data show it, unless noted: active = activation above about 30%; inactive = the rest.

SMILES | D1 PAM | TRHR ag | D1 agonist | TRHR PAM | D1 antag
Cc1cnc(NC(=O)c2c(-c3ccccc3)noc2C)s1 | -6 | 0 | -1 | -1 | -34*
Cc1csc(NC(=O)CSc2ccc(-c3ccccn3)nn2)n1 | 1 | -1 | -3 | 2 | -98*
CCC1CCCCN1Cc1cn2c(-c3ccc(Br)cc3)nnc2s1 (configuration not stated) | -4 | 0 | 0 | -1 | -32*
CN1CCN(CCCNC(=O)c2cn(C)c3ccc(S(=O)(=O)N(C)C)cc3c2=O)CC1 | -4 | 0 | 4 | -4 | -6
CCOc1ccc(C(=O)NCC(=O)OCC(=O)Nc2nnc(-c3ccccc3)o2)cc1 | . | 0 | 5 | 0 | 6
Cc1ccc2c(c1)nnn2C1CCN(CC(=O)Nc2ccccc2N2CCOCC2)CC1 | -13 | -1 | 3 | 1 | -30*
Cc1ccc(-n2nnc(-c3nsc(NC(=O)c4ccccc4C)n3)c2C)cc1Cl | -3 | -1 | 3 | 7 | -4
CCn1nc(C)c(Br)c1-c1nc(CS(=O)(=O)c2ccsc2)no1 | 4 | 0 | 0 | 37* | -2
CCOC(=O)C1CCN(C2=NC(=O)/C(=C/c3ccc(Cl)cc3)S2)CC1 | -4 | 0 | 1 | 0 | -17
Cc1ccc(NC(=O)CCNS(=O)(=O)c2ccc(Br)s2)cc1 | 6 | -1 | 0 | 4 | 7
Cc1cc(N2C(=O)c3ccc(C(=O)Nc4ccc(O)cc4C(=O)O)cc3C2=O)no1 | -1 | 0 | 12 | 0 | -35*
Cc1cccc(NC(=O)Cn2nc(-c3ccccc3)c3cnc4ccccc4c32)c1 | 0 | 1 | 4 | 7 | 1
CC(C)C(=O)OC/C(O)=C(\C#N)c1nc2ccccc2[nH]1 | -6 | 2 | 2 | -5 | -25
Cc1cccc(NS(=O)(=O)c2ccc3[nH]c4c(c3c2)CCCCCC4)c1 | -6 | 0 | 1 | -2 | -87*
CCn1c(C(=O)N2CCC(C(=O)N3CCN(c4cccc(C)c4C)CC3)CC2)cc2sccc21 | -4 | 0 | 3 | 2 | -15
Cc1ccn2c(Nc3c(C)cccc3C)c(-c3ccc(Cl)s3)nc2c1 | -4 | 12 | 34* | -3 | 1
CCc1ccc(NC(=O)C2CCN(C(=O)[C@@H]3Cc4ccccc4CN3)CC2)cc1 | -2 | 1 | 32* | 0 | 8
CC(=O)Nc1ccc(S(=O)(=O)NC(C)C(=O)NCC(c2ccco2)N2CCCCC2)cc1 (configuration not stated) | -2 | 0 | 1 | 3 | -46*
C=C(C)C(=O)Nc1cccc(C2=NOC3(C2)C[C@@H](C(N)=O)N(C(=O)c2cc([N+](=O)[O-])cc([N+](=O)[O-])c2)C3)c1 (some centres not stated) | -2 | 0 | 1 | 0 | -16
CCOc1ccccc1N(CC(=O)Nc1ccccc1C(=O)O)S(C)(=O)=O | -6 | 1 | 0 | 5 | -45*
Cc1oc2c(c1C(=O)NCc1ccccc1F)C1=NCCN1C=N2 | -1 | 0 | 0 | 8 | 21
CCOc1ccc(-n2nc(CO)c(C(=O)NCC(C)O)n2)cc1 (configuration not stated) | 4 | 2 | 0 | -2 | 2
COc1ccc(-c2cc(C)no2)cc1S(=O)(=O)NC(C)C | 0 | 0 | 1 | -3 | 5
CC1(C)C2CCC1(C)C(OCC[N+](C)(C)CC(=O)OC1CCCCC1)C2 (configuration not stated) | -3 | 0 | 1 | 16 | -66*
Cc1ccc(-c2noc(-c3ccccc3NC(=O)C3CC(=O)N(c4ccc(C)cc4)C3)n2)cc1 (configuration not stated) | -2 | 0 | 0 | 9 | -3
SMILES | D1 PAM | TRHR ag | D1 agonist | TRHR PAM | D1 antag
CC1=C(C(=O)OCc2ccccc2)C(c2cccc(Cl)c2Cl)NC(=O)N1CCCCCC(=O)O (configuration not stated) | 0 | 0 | 2 | 3 | -33*
CSc1ccc(COC(=O)CCS(=O)(=O)c2ccc(C)cc2)cc1 | -7 | -1 | 3 | -1 | -3
COc1ccc(C2CC(=O)c3cc(-c4nc(-c5cccc(Cl)c5)cs4)c(=O)[nH]c3C2)cc1OC (configuration not stated) | 4 | 4 | 0 | 20 | 7
COC(=O)c1ccc(CSc2ccc3nnc(-c4cccc(F)c4)n3n2)o1 | 0 | 0 | -1 | -3 | -30*
Cc1ccc(-c2nc3ccccc3o2)cc1NC(=O)Cc1cccs1 | -2 | 2 | 3 | -12 | -4
Cc1ccc(NC(=S)NCc2ccccc2)cc1S(=O)(=O)N1CCCCC1 | -6 | -1 | 33* | -4 | -35*
CC1(c2ccc(OC(F)F)cc2)NC(=O)N(CC(=O)Nc2ccc(S(N)(=O)=O)cc2)C1=O (configuration not stated) | -1 | 0 | 4 | 5 | -1
Cc1ccc(C(=O)NCCCNC(=O)c2ccco2)cc1 | -3 | 0 | 2 | -9 | -3
CC(=O)N1CCOc2ccc(S(=O)(=O)NC(C)c3ccccc3)cc21 (configuration not stated) | -7 | 1 | 2 | -8 | -7
COC(=O)c1ccc(NC(=O)CCc2c(C)nc3c(c2C)c(=O)n(C)c(=O)n3C)cc1 | 1 | 0 | 0 | 16 | 0
COc1cc(C(=O)OCCCN(C)C)cc(OC)c1OC | -2 | 0 | 1 | -6 | -39*
CCOc1cc(C2CC(=O)Nc3c2c(=O)nc(SCc2cccc(Cl)c2)n3C)ccc1O (configuration not stated) | -1 | -1 | 0 | 1 | 0
O=S(=O)(c1ccc(N2CCC(c3ccc(Cl)cc3)=N2)cc1)N(CCO)CCO | 28 | 0 | 121* | -3 | 60
COc1ccc(NC(=O)CN(c2c(C)cccc2C)S(C)(=O)=O)cc1 | 10 | -3 | 3 | 11 | -1
Cc1ccc2nc(N(CCCN(C)C)C(=O)c3ccc(S(=O)(=O)N4CCCCCC4)cc3)sc2c1 | 0 | 3 | 38* | 2 | 1
CC(C)n1cc(CN2CCC(C(=O)Nc3ccc(Oc4ccccc4F)cc3)CC2)cn1 | -10 | 2 | 105* | 4 | -62*
CCN1/C(=C/C=C/c2oc3ccc(-c4ccccc4)cc3[n+]2CC)Oc2ccc(-c3ccccc3)cc21 | -8 | 317* | 547* | -24 | -84*
CCc1ccc2[nH]c(=O)c(C(c3nnnn3Cc3ccc(OC)cc3)N3CCOCC3)cc2c1 (configuration not stated) | 4 | 0 | 0 | 4 | -44*
COc1cc2c(cc1Cl)/C(=C\CCN(C)C)c1ccccc1S2 | -5 | 0 | 14 | -1 | -41*
CCn1c(COc2ccc(OC)cc2)nc2ccccc21 | -7 | 0 | 4 | 1 | -17
COc1cccc(-c2nn(-c3ccccc3)cc2C(=O)O)c1 | -3 | 0 | 4 | -2 | 6
COc1ccc(S(=O)(=O)N(CC(=O)N2CCCC2)Cc2ccccc2)cc1 | -3 | 0 | 1 | -5 | 4
CCOP(=O)(OCC)C(NC(=O)Nc1ccccc1)C(N)=O (configuration not stated) | 0 | 0 | 4 | -3 | -32*
